# Compound activity (PubChem)
# Shown are actives, neighbours in structure and some others; about 19% of the full set was active somewhere.
# HepG2 tox: HepG2 cytotoxicity, counter-screen for TGF-b inhibitors. HepG2 CAGA-GFP viability, ATP luminescence, 18 h. Potency, µM (doses to about 46.1 µM), without a hit: at the top dose activity change, negative = cytotoxicity, most hits filed as cytotoxic. actives 0.76% (n = 410,000); also: potency is read from the fitted curve at half-maximal effect
#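 CellTiter-Glo luminescence gave cytotoxicity after 18 hours at 37 degrees C. The cells were HepG2 CAGA-GFP in 1% FBS DMEM, stimulated with 500 pg/mL TGF-beta after compound addition. %Activity was normalised to no-cell wells (complete cell-killing) and DMSO (no toxicity), and curves were fitted and classified.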
# TGFb SMAD3 inh: blocks TGF-b signaling; HepG2 CAGA-GFP TGF-b/SMAD3 reporter, GFP fluorescence, 18 h; TGF-beta stimulated, 500 pg/mL final; Potency, µM (highest dose often 46.1 µM), for the others: at the highest dose activity, negative = inhibition, most hits filed as inhibitors; AID 588855; actives 1.2% (n = 410,000); also: potency is read from the fitted curve at half-maximal effect; % is scaled to controls: 0 for no effect and ±100 for the full control effect; nearly all actives have a fitted effect of over 65% in size
#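 GFP signal (ex488/em500-530) from TGF-beta-stimulated HEPG2 CAGA-GFP cells, 500 pg/mL final, 18 h at 37 degrees C in DMEM plus 1% FBS, normalized to unstimulated and DMSO-stimulated controls.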
# DT40 TDP1 no CPT: qHTS for Inhibitors of human tyrosyl-DNA phosphodiesterase 1 (TDP1): qHTS in cells in absence of CPT; actives 15% (n = 420,000); DT40 Tdp1-/- hTDP1 cells, no CPT, ATP luminescence, 48 h; Potency, µM (titrated, usually from 46.2 µM), without a hit: at the top dose activity change, negative = growth inhibition, usual class: inhibitors; AID 686978, 2013; also: potency is read from the fitted curve at half-maximal effect; % is scaled to controls: 0 for no effect and ±100 for the full control effect; nearly all actives have a fitted effect of over 55% in size
#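 Chicken DT40 Tdp1-/- cells complemented with human TDP1, screened without camptothecin (DMSO vehicle only), 400 cells/well. Compounds pin-transferred, cells incubated at 37 °C for at least 48 hr. Growth read as ATP-dependent luminescence (CellTiter-Glo, 30 min at RT).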
# DT40 TDP1 CPT: growth inhibition of DT40 Tdp1-/-;hTDP1 cells with camptothecin (screen for TDP1 inhibitors); chicken DT40 Tdp1-/-;hTDP1 cells + 20 nM CPT, ATP luminescence, 48 h; Potency, µM (top dose mostly 46.2 µM), for the others: at the top dose activity change, negative = growth inhibition, actives largely listed as inhibitors; actives 12% (n = 420,000); also: potency is read from the fitted curve at half-maximal effect; % is scaled to controls: 0 for no effect and ±100 for the full control effect; nearly all actives have a fitted effect of over 55% in size
#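 Chicken DT40 Tdp1-/- cells complemented with human TDP1, 400 cells/well, exposed to compounds plus 20 nM camptothecin for at least 48 h at 37 C; viability read as ATP content by CellTiter-Glo luminescence.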
# ASM inhibitor: human S-ASM enzyme inhibition. P17405. placental ASM, HMU-PC fluorogenic substrate, 60 min. Potency, µM (titrated, usually from 57.5 µM), for inactives: at the highest dose activity change, negative = inhibition, most hits filed as inhibitors. actives 0.006% (n = 340,000); also: potency is read from the fitted curve at half-maximal effect
# Target sequence (P17405 47-631 limits assumed): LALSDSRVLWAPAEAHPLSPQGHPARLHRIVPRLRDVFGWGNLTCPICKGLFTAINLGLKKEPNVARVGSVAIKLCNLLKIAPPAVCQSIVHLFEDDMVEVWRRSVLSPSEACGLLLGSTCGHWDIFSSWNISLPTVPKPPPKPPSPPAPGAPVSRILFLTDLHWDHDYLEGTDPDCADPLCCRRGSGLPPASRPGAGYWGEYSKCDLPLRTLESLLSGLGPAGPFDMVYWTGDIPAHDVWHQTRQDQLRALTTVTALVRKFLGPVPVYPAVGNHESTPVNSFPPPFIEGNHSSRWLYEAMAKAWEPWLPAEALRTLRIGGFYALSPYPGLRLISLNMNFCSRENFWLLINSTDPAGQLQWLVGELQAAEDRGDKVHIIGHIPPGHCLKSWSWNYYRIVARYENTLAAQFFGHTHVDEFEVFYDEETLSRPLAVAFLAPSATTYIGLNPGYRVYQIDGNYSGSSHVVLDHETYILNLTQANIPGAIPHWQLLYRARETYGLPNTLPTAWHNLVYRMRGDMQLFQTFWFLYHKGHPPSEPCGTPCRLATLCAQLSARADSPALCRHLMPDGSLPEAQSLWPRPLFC
#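 Human placenta-derived ASM enzyme was preincubated with compound for 10 minutes at room temperature, then given fluorogenic substrate HMU-PC0 (9 uM final) for 60 minutes at 37 °C; a pH 10 stop preceded fluorescence reading at Ex 386/Em 447 nm.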
# IL-1B inflam inh: inflammasome signaling inhibition, IL-1 beta readout; THP-1 LPS/ATP IL-1B secretion, AlphaLISA, 16 h; stronger effect = lower value; activity change, % at 57.5 µM; actives 4.7% (n = 360,000); in the data active = activity change below about -50%; inconclusive = mostly about -30% to -49%; also: % is scaled to controls: 0 for no effect and ±100 for the full control effect
#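 THP-1 cells pretreated 1 hr with compounds (up to 57.5 uM final), then stimulated with LPS (250 ng/mL final) plus ATP (1.25 mM final); secreted IL-1B measured by AlphaLISA after 16 hr, decreased signal indicating inhibition.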
# Numbers without * were called inactive; i = inactive; ? = inconclusive; · = no result given; [ ] = another dose, or the depositor's remark. Unless noted, calls follow the shape of the dose curve; as a rule, active = well fitted curve in the direction sought with a large enough effect; inconclusive = small, poorly fitted or top-dose-only effect, or another doubt; inactive = no such curve, though single readings can be large; an effect the other way counts as inactive or inconclusive.
SMILES,HepG2 tox,TGFb SMAD3 inh,DT40 TDP1 no CPT,DT40 TDP1 CPT,ASM inhibitor,IL-1B inflam inh
O=C(O)CCCNc1cc(N2CCN(C(=O)c3ccco3)CC2)c2noc3c2c1C(=O)c1ccccc1-3,-36%,76%,?,?,-15%,?
CC1(C)Cc2c(cnn2-c2ccc(F)cc2)C(NC(=O)CCc2ccncc2)C1 (stereo not drawn),8%,0%,0%,1%,1%,14
Cc1ccccc1CNC(=O)C(=O)NCC(c1ccco1)S(=O)(=O)c1ccccc1 (stereo not drawn),2%,-1%,?,-18%,·,·
O=C(NCc1cc(Cl)cc(Cl)c1)c1ccc2nc([C@H]3C[C@H](O)[C@@H](CO)O3)[nH]c2c1,9%,4%,-5%,-2%,·,-2
O=C(CNc1ccccc1F)Nc1cccc(S(=O)(=O)N2CCCCC2)c1,-1%,-11%,-21%,-17%,2%,-8
O=[N+]([O-])c1ccc(-c2nc(C(Cl)Cl)c3ccccc3n2)cc1,-26%,2%,0.16µM*,0.15µM*,-4%,118
O=C1c2ccccc2C(=O)N1Cc1ccccc1F,-5%,9%,19%,-2%,-1%,7
Cc1ccc(NC(=O)CC2SC(=O)NC2=O)cc1 (stereo not drawn),-19%,-4%,5.8µM*,2.6µM*,1%,-4
CCCCCc1cc(=O)oc2c(C(CCN3CCCC3)c3ccc(N(C)C)cc3)c(OC)cc(OC)c12 (stereo not drawn),13µM*,?,8.2µM*,15µM*,-12%,-76*
COc1ccc(N2C(=O)[C@@H]3[C@H](C2=O)[C@H](C(C)=O)N2c4ccccc4C=C[C@@H]32)cc1,1%,7%,-12%,4%,4%,14
CC(Oc1ccc2c3c(c(=O)oc2c1)CCCC3)C(=O)NCCN1CCOCC1 (stereo not drawn),1%,-1%,2%,-25%,35%,8
CCN(CC)c1ccc(-n2c(C)c(C(C)=O)c(C(C)=O)c2C)cc1,-31%,0%,10µM*,23µM*,-1%,-2
COc1ccc(Sc2nc(-c3ccccn3)ncc2OC)cc1,-14%,-3%,3.3µM*,2.9µM*,-1%,25
CC1=C(c2ccccc2)CCC1=O,1%,0%,4%,2%,1%,23
CC(NC(=S)NC(=O)c1ccccc1)c1ccccc1 (stereo not drawn),-2%,5%,-24%,0%,8%,-23
CSc1ccc(CCNC(=O)CCc2c(C)nc3ncnn3c2C)cc1,-11%,-8%,4%,10%,·,·
COCCCNC(=O)C1CCN(C(=O)c2cc3sccc3n2Cc2ccc(Cl)cc2)CC1,-22%,?,21µM*,13µM*,·,·
CN1CCN(c2nc(-c3ccccc3)ncc2S(=O)(=O)c2ccccc2)CC1,-16%,-20%,?,-10%,2%,-52*
COc1ccc(C(=O)O)cc1S(=O)(=O)Nc1ccc2cn[nH]c2c1,-15%,0%,-1%,1%,1%,14
CC(C)(C)NC(=O)NC(=O)COc1ccc(Br)cc1Br,-46%,?,-30%,-26%,-2%,-6
CCC(Oc1ccc(C)cc1)C(=O)Nc1ccc(S(=O)(=O)Nc2cc(C)on2)cc1 (stereo not drawn),11%,-4%,1%,18%,-2%,0
O=C(OCc1ccccc1)/C(=C/c1cccc2ccccc12)NC(=O)c1ccccc1,-9%,3%,?,7%,-8%,15
CCc1nnc2c(Nc3cccc(F)c3)nc3ccc(C(=O)c4ccccc4)cc3n12,2%,-3%,2.9µM*,6.5µM*,·,·
Cc1ccc(CNC(=O)C2CC3Cn4c(nc5cc(Cl)c(Cl)cc54)C3N2C)o1 (stereo not drawn),-22%,?,?,?,-3%,-6
O=C(/C=C/c1cn(CC(O)CN2CCCCCC2)c2ccccc12)c1cccs1 (stereo not drawn),-10%,15%,?,?,104%,-107*
SMILES,HepG2 tox,TGFb SMAD3 inh,DT40 TDP1 no CPT,DT40 TDP1 CPT,ASM inhibitor,IL-1B inflam inh
CCCc1c(C(=O)N/N=C(\C)c2ccccc2O)nnn1-c1nonc1N,14%,-14%,8.2µM*,8.2µM*,·,0
CC1C(=O)C(C)C(c2ccc(Br)cc2)NC1c1ccc(Br)cc1 (stereo not drawn),-2%,-21%,?,?,-7%,-12
CCOC(=O)c1c(C)n(C)c2cc(Br)c(OC)cc12,0%,10%,-3%,-5%,-18%,14
Cc1cc(C[n+]2ccccc2)c2nsnc2c1,-25%,-13%,22µM*,?,-1%,-4
CCCCOC(=O)c1ccc(NC(=O)C(=O)CC(=O)c2ccc(OC)cc2)cc1,-4%,-2%,16µM*,16µM*,-3%[11.5 µM],-4
Cc1ccccc1-c1cc(C(=O)Nc2sc(C)c(C)c2C(N)=O)c2ccccc2n1,-44%,?,18µM*,16µM*,-17%,-15
O=C(/C=C/c1c(F)cccc1Cl)c1ccc(F)cc1,16µM*,?,26µM*,21µM*,-2%,-2
CC(=O)c1ccc(Nc2nc(C(N)Cc3ccc(Cl)cc3)cs2)cc1 (stereo not drawn),-80%,?,?,18µM*,·,-54*
CCOC(=O)C1CCCN(C(=O)CCNC(=O)Cn2ccc3ccccc3c2=O)C1 (stereo not drawn),-4%,2%,-9%,-16%,-1%,-10
N#CC(C#N)=c1ccc2c(c1)N1C3=C(CCCC3)CC3CCCCC31N=2 (stereo not drawn),-6%,36%,?,?,-8%,-117*
COc1cc(/C=C(\C#N)c2nc3ccc(C)cc3[nH]2)ccc1OCc1ccc(C)cc1,-6%,?,8.2µM*,12µM*,·,·
O=C1NC[C@H](CCCCN2C[C@H](Cc3ccccc3)N(CC3CCCCC3)C(=O)C2=O)N(CCc2ccc(O)cc2)C1=O,·,·,-5%,3%,·,0
CC(OC(=O)c1nn(C(C)C)c(=O)c2ccccc12)C(=O)Nc1ncc(Cl)cc1Cl (stereo not drawn),-17%,-3%,18µM*,?,0%,0
CC(C)C[C@@H](CN1C(=O)C(=O)NC[C@@H]1CC(C)C)NC(=O)Cc1ccccc1,-2%,-1%,-15%,-9%,2%,-4
O=C(C[N+]1(CCO)CCOCC1)c1cccc2ccccc12,1%,-4%,1%,4%,·,·
